# Experimental data reported in PubChem BioAssay AID1851 (National Center for Advancing Translational Sciences (NCATS), 2009).
# Hit rate of the full screen: of about 16,000 compounds, about 5,800 (36%) were called active. About 23% were inconclusive and are not listed. The list shows a part of the results. Unmarked numbers belong to inactive results. The call rests on the fitted dose curve; in most records, active means well fitted curve in the direction sought with a large enough effect; inconclusive means small, poorly fitted or top-dose-only effect, or effect the other way; inactive means no such curve, though single readings can be large or run the other way.
# Molecular target: Cytochrome P450 2C19 (Homo sapiens) (UniProt P33261)
# Sequence (P33261 whole entry, looked up): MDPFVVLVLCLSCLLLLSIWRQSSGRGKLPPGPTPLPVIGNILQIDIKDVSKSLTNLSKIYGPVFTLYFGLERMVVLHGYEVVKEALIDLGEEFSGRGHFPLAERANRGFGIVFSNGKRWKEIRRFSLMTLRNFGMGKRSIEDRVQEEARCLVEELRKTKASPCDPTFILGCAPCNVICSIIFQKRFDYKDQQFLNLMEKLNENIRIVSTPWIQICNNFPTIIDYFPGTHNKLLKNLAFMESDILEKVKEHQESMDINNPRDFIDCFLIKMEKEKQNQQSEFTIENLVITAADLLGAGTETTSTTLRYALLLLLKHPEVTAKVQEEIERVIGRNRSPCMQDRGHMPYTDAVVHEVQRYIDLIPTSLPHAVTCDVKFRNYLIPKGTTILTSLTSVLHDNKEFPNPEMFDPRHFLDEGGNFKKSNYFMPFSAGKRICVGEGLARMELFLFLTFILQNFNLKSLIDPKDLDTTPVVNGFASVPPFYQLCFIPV
# Experiment: Cytochrome panel assay with activity outcomes
# Conditions: recombinant CYP, pro-luciferin dealkylation, luminescence, p450-cyp2c19; series mostly up to 57.1 µM
# On the % scale 0 is the no-effect control and ±100 the full control effect.
SMILES,AC50,"activity, negative = inhibition"
CN(C)c1ccc(-c2cc(NCc3ccccc3)ncn2)cc1,inactive,
CC(O)(P(=O)(O)O)P(=O)(O)O,inactive,
Cc1nc2cnc(N3CCN(C)CC3)nc2n(C)c1=O,inactive,
COc1cc(=O)n(C)c2c(OC[C@@H](O)C(C)(C)O)cccc12,inactive,
Nc1ccc2c3c(cccc13)C(=O)NC2=O,inactive,
Cc1ccc(OCCCOc2cccc3cccnc23)cc1C,1.12 µM (active),
O=C(NCCc1ccc(Cl)cc1)c1ncn[nH]1,inactive,
COc1ccc(Oc2ncc3nc(-c4cn(C)c5ccccc45)c(=O)n(C)c3n2)cc1,inactive,
O=C(O)C[C@H](S)C(=O)O,,13.1% [at 11.4 µM]
Cc1ccc(CSc2nnc3c(n2)OC2(Nc4ccccc4-3)C(=O)Nc3ccc(F)cc32)cc1 (stereo not drawn),10 µM (active),
CCOC(=O)C1=C2SCC(=O)N2C(N)=C(C#N)C1,14.1 µM (active),
Cc1ccc(NCC(=O)N/N=C\c2ccc([N+](=O)[O-])o2)cc1,8.91 µM (active),
CCCN(CCc1ccccc1)[C@H]1CCc2c(O)cccc2C1,inactive,
CCCOc1ccc(Cn2c(C)nc([N+](=O)[O-])c2SCC(O)COC)cc1[N+](=O)[O-] (stereo not drawn),2.82 µM (active),
CCC(=O)N[C@@H]1Cc2ccccc2[C@@H](c2ccccc2)C1,7.94 µM (active),
CC1=NN(c2ccccc2)C(=O)/C1=C\N1CC(C)OC(C)C1 (stereo not drawn),inactive,
Cc1cc(N2CCOCC2)ncc1[N+](=O)[O-],31.6 µM (active),
COCC(=O)N1CCC2(CCCN(Cc3ccccc3)C2)CC1,inactive,
CN(C)S(=O)(=O)Oc1cccc(C(=O)Nc2ccccc2Cl)c1,2.82 µM (active),
CCCC[S@@](=N)(=O)CC[C@@H](N)C(=O)O,inactive,
O=C1[C@@H]2[C@H]3[C@H](O)[C@H](O)C/C(=N/OCc4ccccc4)[C@H]3CC[C@H]2C(=O)N1c1ccc(F)cc1F,,-4.38% [at 11.4 µM]
O=C(CCCn1c(=S)[nH]c2ccc(Br)cc2c1=O)N1CCN(c2ccccn2)CC1,2.51 µM (active),
NCCCCNS(=O)(=O)c1cccc2c(Cl)cccc12,0.1 µM (active),

SMILES,AC50,"activity, negative = inhibition"
CCOC(=O)c1cnn(-c2ccccc2)c1-n1cccc1C(=O)C(=O)Nc1ccccc1C(F)(F)F,7.94 µM (active),
CCNc1ncc2nc(C)c(=O)n(Cc3cccs3)c2n1,inactive,
CC(=O)Nc1nc2ccccc2n1Cc1ccccc1,22.4 µM (active),
CN(Cc1ccco1)c1ncnc2ccc(-c3ccccc3Cl)cc12,3.16 µM (active),
COc1cc2c(cc1OC)C(C(=O)Nc1ccc3c(c1)OCCO3)C(c1cccnc1)N(C)C2=O (stereo not drawn),inactive,
CC(C)(C)NC(=O)NC(=O)CSc1nnc2ccccn12,inactive,
CCCS(=O)(=O)N1CCCC(C(=O)NCCCN2CCN(c3ccc(F)cc3)CC2)C1 (stereo not drawn),inactive,
CCCCc1ccc2nc(NC(=O)OC)[nH]c2c1,inactive,
COc1ccc(-c2cc(C(=O)O)c3c(C)nn(-c4ccccn4)c3n2)cc1,inactive,
C=CCNC(=S)Nc1ccc2nc(C)c(C)nc2c1,inactive,
COc1ccc(N2C(=O)NC(NC(=O)c3ccncc3)(C(F)(F)F)C2=O)cc1 (stereo not drawn),6.31 µM (active),
Cc1cc(C(C)(C)C)c(O)c(C)c1CC1=NCCN1,inactive,
Cc1cnc(CNc2ncncc2-c2ccccc2CN(C)C)cn1,inactive,
CN1CCN(c2ncc3ncc(=O)n(C[C@H]4CCCO4)c3n2)CC1,inactive,
COc1ccc(C2C(C#N)=C(N)Oc3n[nH]c(C)c32)cc1CN1CCN(c2ccc(F)cc2)CC1 (stereo not drawn),5.01 µM (active),
C=CCSc1nc(NC)c2sccc2n1,14.1 µM (active),
CC(C)(C)NC[C@H](O)COc1cccc2[nH]c(=O)[nH]c12,inactive,
CCN1C(=O)[C@H]2[C@@H]3[C@H](O)C=CC(=O)[C@H]3CC[C@H]2C1=O,,-2.48% [at 11.4 µM]
COC(=O)c1ccccc1NC(=O)C1CCN(C(=O)c2ccc(OC)cc2)CC1,14.1 µM (active),
Cc1ccc(NC(=O)c2cc([N+](=O)[O-])ccc2NCc2cccnc2)cc1Cl,0.0794 µM (active),
O=S(Cc1ccccc1)CC(O)(c1ccccc1)c1ccccc1 (stereo not drawn),5.01 µM (active),
COc1cccc(-c2cncnc2NCCN2CCOCC2)c1,inactive,
Oc1ccc(Cl)cc1C=Nc1cnc2ccccc2c1,,-4.43% [at 11.4 µM]

SMILES,AC50,"activity, negative = inhibition"
CC(=O)[C@@H]1CC[C@@H]2[C@@H]3C[C@H](C)C4=CC(=O)CC[C@@]4(C)[C@H]3[C@H](O)C[C@]21C,,-13.1% [at 25.6 µM]
CC(C)(C)N(NC(=O)Nc1ccccc1)C(=O)c1ccccc1Cl,11.2 µM (active),
CCOC(=O)CSC1=C(C#N)C(C)C2=C(CCCC2=O)N1 (stereo not drawn),0.708 µM (active),
CC(=O)N1CCC[C@@]2(CCN(Cc3ccccc3)C2)C1,inactive,
COc1ccc(/C=N/n2cnc3c([nH]c4ccc(Br)cc43)c2=O)cc1CN1CCOCC1,3.55 µM (active),
Cn1c(=O)cc(OCCCC(=O)N2CCN(c3ccccc3)CC2)c2ccccc21,1.26 µM (active),
CCCn1nnnc1-c1cccc(Cl)c1,5.01 µM (active),
O=C(NNC(=O)c1cc2cc3ccccc3nc2s1)c1cccc(C(F)(F)F)c1,inactive,
O=C(CSc1nnc(COc2ccccc2)n1-c1ccccc1)c1ccccc1,3.98 µM (active),
Cc1cccc(NC(=S)c2nc3ccccc3s2)c1,5.62 µM (active),
COc1cccc([C@@H]2Oc3ccc(OC)cc3/C(=N/O[C@@H](C)c3cc(-c4c(C)cc(C)cc4C)no3)[C@@H]2O)c1,1.58 µM (active),
CS(=O)(=O)N1CCC2(CCN(c3ccccc3)CC2)CC1,inactive,
COc1cc2nc(SCc3ccc(Cl)cc3Cl)n(Cc3cccs3)c(=N)c2cc1OC,2.51 µM (active),
CCN(CC)c1ccc(/C=C/c2nc3ccccc3s2)cc1,2 µM (active),
Cc1ccc(NC(=O)c2sccc2SCc2cccc(C(F)(F)F)c2)cc1,0.631 µM (active),
O=C(N/N=C/c1cccnc1)c1ccc([N+](=O)[O-])cc1,inactive,
COC(=O)Cn1c(CN(Cc2ccccc2)Cc2ccccc2)nc2c1c(=O)[nH]c(=O)n2C,28.2 µM (active),
N#CCCn1c(=O)c(-c2cccs2)nc2cnc(OCc3ccccc3)nc21,inactive,
O=C(c1ccc(Cl)c(Cl)c1)c1cc(-c2ccccn2)c(N2CCOCC2)s1,7.94 µM (active),
COCCNc1ncnc2ccc(-c3ccoc3)cc12,inactive,
Cc1cccc(Cn2cnc3c(NS(C)(=O)=O)c(C)c(C)cc32)c1,3.98 µM (active),
CC(N)=NCCCC[C@H](N)C(=O)O,inactive,
